# High-throughput results as filed in PubChem.
# BAZ2B block = inhibitors of human BAZ2B bromodomain; 360,000 compounds, 4.4% hits; AlphaScreen BAZ2B-H3K14Ac peptide displacement; Q9UIF8; Potency, µM (highest dose often 114 µM), for inactives: at the highest dose activity change, negative = inhibition, usual class: inhibitors; AID 504333; further: potency means the concentration at half of the fitted maximal effect; on the % scale 0 is the no-effect control and ±100 the full control effect; nearly all actives have a fitted effect of over 60% in size
#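 Compounds, titrated to a top concentration of 110 uM, were incubated 30 min at room temperature with preformed BAZ2B/acetyl-K14 H3 peptide complex (50 nM each). Proximity signal was measured by AlphaScreen after 20 min with beads.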
# JMJD2A Tudor = JMJD2A Tudor domain (human) inhibition. AlphaScreen JMJD2A-Tudor / H3K4me3 peptide binding. Potency, µM (series often up to 114 µM), for inactives: at the highest dose activity change, negative = inhibition, usual class: inhibitors. 390,000 compounds, 4.4% hits; further: potency means the concentration at half of the fitted maximal effect; on the % scale 0 is the no-effect control and ±100 the full control effect; nearly all actives have a fitted effect of over 50% in size
# HP1b chromo inh = blocks HP1-beta chromodomain binding to methylated histone tails | P83916 | 390,000 compounds, 0.56% hits | Potency, µM (top dose mostly 114 µM), without a hit: at the highest dose activity change, negative = inhibition, most hits filed as inhibitors | AID 540317 | AlphaScreen HP1-beta / biotin-H3K9me3 peptide binding; further: potency means the concentration at half of the fitted maximal effect; nearly all actives have a fitted effect of over 70% in size
# Target sequence (P83916 whole entry, looked up): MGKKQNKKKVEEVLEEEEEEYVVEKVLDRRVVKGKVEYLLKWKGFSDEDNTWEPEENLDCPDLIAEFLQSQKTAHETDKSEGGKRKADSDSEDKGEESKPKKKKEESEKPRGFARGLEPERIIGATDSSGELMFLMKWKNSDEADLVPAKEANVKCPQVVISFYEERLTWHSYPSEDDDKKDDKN
#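 Compound inhibition of the preformed complex between 50 nM HP1-beta and 50 nM biotinylated H3K9me3 peptide was read by AlphaScreen. Buffer was PBS pH 7.4 with 0.01% Tween-20. Incubations ran 30 min at room temperature, with 10 ug/mL donor/acceptor beads.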
# PI5P4K alpha inh = inhibitors of human PI5P4K alpha; PI5P4Kalpha enzyme, ADP-Glo luminescence, 60 min; stronger effect = lower value; max response, %; 330,000 compounds, 1.2% hits; AID 652105; active means max response of -50% or lower; inconclusive means between -30% and -50%; inactive means -30% or higher; further: value at the top dose of about 77 µM; on the % scale 0 is the no-effect control and ±100 the full control effect
#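 Controls without substrate or without enzyme flank wells where PI5P4Kalpha converts substrate using 5 microM ATP (final). Incubation lasts 60 minutes at room temperature; ADP formed is read by ADP-Glo luminescence.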
# G9a inh = inhibitors of human histone lysine methyltransferase G9a | 350,000 compounds, 8.8% hits | Potency, µM (top dose mostly 102 µM), for the others: at the highest dose activity, negative = inhibition, hits mostly inhibitors | G9a H3K9 monomethylation, AlphaScreen, 2 h | Q96KQ7; further: potency means the concentration at half of the fitted maximal effect; on the % scale 0 is the no-effect control and ±100 the full control effect; nearly all actives have a fitted effect of over 75% in size
# Target sequence (Q96KQ7 913-1193 limits assumed): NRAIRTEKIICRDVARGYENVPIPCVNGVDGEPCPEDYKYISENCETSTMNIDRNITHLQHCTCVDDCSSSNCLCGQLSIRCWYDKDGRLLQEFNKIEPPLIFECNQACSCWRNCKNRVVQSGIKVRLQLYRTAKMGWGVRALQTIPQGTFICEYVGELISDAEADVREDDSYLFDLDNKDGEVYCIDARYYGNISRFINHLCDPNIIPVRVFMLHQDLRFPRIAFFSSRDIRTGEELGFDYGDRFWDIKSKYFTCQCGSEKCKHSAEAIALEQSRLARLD
#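 AlphaScreen read-out: biotin-H3K9 peptide (500 nM) methylation by 20 nM enzyme with 20 uM SAM, 2 h at room temperature after 15 min compound preincubation; anti-monomethyl H3K9 antibody plus donor/acceptor beads, 10 min dark.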
# PLK1 PBD inh = PLK1 (human) polo-box domain binding inhibition; Potency, µM, inactives show max response, negative = inhibition, actives largely listed as inhibitors; AID 720504; 360,000 compounds, 2.8% hits; P53350; Plk1 PBD binding of FITC phosphopeptide, fluorescence polarization; further: potency means the concentration at half of the fitted maximal effect; series mostly up to about 57 µM; on the % scale 0 is the no-effect control and ±100 the full control effect; nearly all actives have a fitted effect of over 65% in size
# Starred values were filed as active, the others as inactive; ? = inconclusive; / = no result shown; [ ] = remark or other dose. A selection: hits, their analogues and other compounds. The true share with any hit is near 12%. Unless noted, the call rests on the fitted dose curve; in most records, active means well fitted curve in the direction sought with a large enough effect; inconclusive means small, poorly fitted or top-dose-only effect, or another doubt; inactive means no such curve, though single readings can be large; an effect the other way counts as inactive or inconclusive.
SMILES,BAZ2B block,JMJD2A Tudor,HP1b chromo inh,PI5P4K alpha inh,G9a inh,PLK1 PBD inh
CCOc1nc(NCc2ccco2)nc(Nc2ccc(OC)cc2)n1,50.1µM*,-16.4%,-7.3%,-5.3,?,-2.0%
Cc1ccc(C(=O)/C=C/c2c[nH]c3ccccc23)cc1,?,-15.7%,29.8%,/,3.2%[12.7 µM],0.4%
O=C(CN1C(=O)NC2(CCCC2)C1=O)OCc1cc(=O)n2cc(Br)ccc2n1,?,50.1µM*,?,?,?,?
O=C(N/C(=C/c1cccc(Br)c1)c1nc(=S)[nH][nH]1)c1ccccc1,?,?,?,0.4,?,-4.6%
O=C(COc1ccccc1)NCC(=O)N1CCCC1,-2.6%,-2.8%,14.2%,0.3,7.2%,-15.6%
CCOC(=O)c1cc2nc(-c3ccccc3)cc(C)n2n1,8.4%,16.6%,57.3%,-13.5,44.7µM*,-13.5%
Nc1cc(S(=O)(=O)Nc2ccccc2Cl)ccc1N1CCCCC1,/,?,?,-26.4,/,2.38µM*
CCc1nc(-c2cc(S(=O)(=O)N3CCN(c4ccc(F)cc4)CC3)ccc2OC)no1,-25.7%,-17.2%,26.9%,/,?,/
O=C(CN1C(=O)C2CCCCN2c2ccc(C(=O)N3CCCC3)cc21)NCc1ccccc1 (configuration not stated),-8.7%,-19.5%,16.9%[57 µM],/,1.7%[59 µM],/
Cc1ccc(CN2CCN(CC3CC4C=CC3C4)CC2)cc1 (configuration not stated),28.2µM*,5.62µM*,?,0.2,?,-2.8%
COc1cc(NC(=O)C2CCN(S(=O)(=O)c3cccs3)CC2)c(C(=O)O)cc1OC,/,/,/,-6.1,/,-0.7%
CC1=CC(C)(C)Nc2cc(C)c(C)cc21,50.1µM*,50.1µM*,?,5.8,31.6µM*,-9.1%
CCCCN(C(=O)c1cc(S(=O)(=O)N2CCOCC2)ccc1F)c1c(N)n(CCCC)c(=O)[nH]c1=O,/,-9.8%,26.2%,3.8,/,-4.3%
CC(C)c1ccc(S(=O)(=O)N2CCN(CC(=O)Nc3ccc(Cl)cc3F)CC2)cc1,11.6%,-10.1%,38.4%,5.8,-9.8%[12.7 µM],3.1%
COc1ccc(Nc2nc(-c3sc(N)nc3C)cs2)cc1,14.1µM*,50.1µM*,?,-21.2,?,?
O=C(O)c1ccc(NC(=O)C2(c3ccccc3)CCOCC2)cc1,-6.4%,-0.7%,22.7%,0.8,-5.3%[12.7 µM],1.2%
Cc1cc[n+](Cc2ccc([N+](=O)[O-])cc2)cc1,-9.1%,-12.0%,10.8%,3.0,44.7µM*,-3.6%
COc1ccc(S(=O)(=O)NCc2ccncc2)cc1NC(=O)c1ccc(Cl)cc1,-3.5%,-19.0%,3.8%,-0.3,-22.2%,-0.9%
C=CCNc1nc(C(=O)OCC(=O)Nc2cc(S(C)(=O)=O)ccc2Cl)cs1,6.6%,-2.1%,32.1%,-7.6,44.7µM*,-8.3%
COc1ccc(N2CCN(C(=O)COc3ccccc3)CC2)cc1,-12.6%,-28.3%,13.1%,/,44.7µM*,2.7%
CCOC(=O)N1C(=O)[C@](CC)(c2ccccc2)N1C(=O)OCC,-8.6%,-9.2%,63.1%,-3.1,/,16.8µM*
O=C(O)Cn1cc(C(=S)N2CCOCC2)c2ccccc21,-14.1%,-17.6%,-19.6%,/,?,23.8µM*
Cc1cc(C)nc(/N=C2\NC(=O)CC(C(=O)O)N2c2ccc(Oc3ccccc3)cc2)n1 (configuration not stated),3.4%,-12.6%,20.7%,1.4,21.9%[59 µM],-7.3%
CC(=O)c1c(COC(=O)c2ccncc2)nc2ccccc2[n+]1[O-],39.8µM*,-1.6%,9.6%,?,1µM*,-2.0%
CCOc1cc(N2CCOCC2)c(OCC)cc1NC(=O)Cc1ccc(OC)c(OC)c1,?,?,-10.4%,-0.6,50.1µM*,-2.2%
O=C(NC1CCCCCC1)c1c2c(nc3ccccc13)CCN(Cc1ccccc1)C2,-5.4%,-9.9%,27.7%,-0.5,1.41µM*,2.0%
O=S(=O)(c1ccc2c(c1)OCCO2)N1CCN(S(=O)(=O)c2c(Cl)cc(C(F)(F)F)cc2Cl)CC1,/,-13.0%,/,/,/,/
CN1CCN(CCCNC(=O)Cn2c(-c3cccs3)cc3ccccc32)CC1,-12.2%,-25.4%,14.2%,/,-12.3%[59 µM],/
